# Compound activity (PubChem BioAssay)
# This excerpt belongs to a sample that is enriched for hits.
# Cycloheximide cs – counter-screen hit for Shiga toxin inhibitors, cycloheximide; max response, %; 300,000 tested, 12% active; cell reporter, cycloheximide protein synthesis inhibition counterscreen; in the data active = max response mostly above about 13%, no sharp cut-off; inactive = mostly below about 14%; note: read at 38.3 µM for the half of the compounds with a filed dose; 0% is about no effect
# LmPK inh – LmPK (Leishmania mexicana) enzyme inhibition; 290,000 tested, 0.37% active; Q27686; AID 1721; purified LmPK, Kinase-Glo ATP luminescence, 1 h; Potency, µM (highest dose often 57.5 µM), for inactives: top-dose activity change, negative = inhibition, hits mostly inhibitors; note: potency is the fitted concentration of half-maximal effect; % is set by controls: 0 for no effect and ±100 for the full control effect
#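 0.1 nM LmPK, 0.5 mM PEP, 0.1 mM ADP; 50 mM imidazole pH 7.2, 7 mM MgCl2, 50 mM KCl; 1 h RT. Kinase-Glo luminescence readout, normalized to no-enzyme (full inhibition) and uninhibited wells.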
# Shiga toxin inh – inhibitors of Shiga toxin in Vero cells; Vero cells, Shiga toxin protein synthesis inhibition reporter; inhibition, % at 38.7 µM; 290,000 tested, 9.2% active; AID 2315; in the data active = inhibition mostly above about 28%, no sharp cut-off; inactive = mostly below about 43%; note: 0% is about no effect
# Tb PYK inh – T. brucei pyruvate kinase inhibition; Q57TT1; TbPYK enzyme, Kinase-Glo Plus ATP luminescence, 45 min; Potency, µM (titrated, usually from 76.8 µM), for inactives: top-dose activity, negative = inhibition, most hits filed as inhibitors; 410,000 tested, 0.12% active; AID 624173; note: potency is the fitted concentration of half-maximal effect; % is set by controls: 0 for no effect and ±100 for the full control effect; nearly all actives have a fitted effect of over 50% in size
#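 Screened from lowest to highest concentration, compounds were pinned into TbPYK/substrate mixtures, and ADP (130 uM final) was added. Plates sat at room temperature for 45 min prior to Kinase-Glo Plus detection by luminescence.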
# Sm TGR inh – S. mansoni TGR enzyme inhibition. 360,000 tested, 3% active. purified TGR, DTNB reduction, TNB absorbance 405 nm. Potency, µM (titrated, usually from 114 µM), inactives show at the highest dose activity change, negative = inhibition, usual class: inhibitors. Q962Y6; note: potency is the fitted concentration of half-maximal effect; % is set by controls: 0 for no effect and ±100 for the full control effect; nearly all actives have a fitted effect of over 60% in size
#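 First, TGR (20 nM dispensed) and NADPH were mixed with compound. Second, a 15 min room-temperature incubation followed. Third, further NADPH and then DTNB were added to start the reaction. Finally, TNB absorbance was monitored kinetically.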
# Giardia FBPA inh – blocks Giardia fructose-bisphosphate aldolase activity. purified Giardia FBPA. Potency, µM (highest dose often 59.6 µM), for inactives: top-dose activity, negative = inhibition, actives largely listed as inhibitors. AID 2451. 290,000 tested, 0.71% active. A8B2U2; note: potency is the fitted concentration of half-maximal effect; % is set by controls: 0 for no effect and ±100 for the full control effect; nearly all actives have a fitted effect of over 55% in size
# Target sequence (A8B2U2 whole entry, looked up): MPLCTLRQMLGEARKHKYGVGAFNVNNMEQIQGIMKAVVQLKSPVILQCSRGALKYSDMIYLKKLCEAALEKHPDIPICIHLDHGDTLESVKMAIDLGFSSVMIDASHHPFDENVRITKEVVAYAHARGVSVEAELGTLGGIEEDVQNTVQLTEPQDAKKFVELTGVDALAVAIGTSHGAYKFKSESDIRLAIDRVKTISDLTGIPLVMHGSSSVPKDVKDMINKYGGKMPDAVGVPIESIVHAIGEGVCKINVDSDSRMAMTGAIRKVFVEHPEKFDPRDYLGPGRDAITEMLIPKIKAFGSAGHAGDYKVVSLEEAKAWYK
#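 40 nM FBPA preincubated 10 min at RT with compound (up to 57.5 uM final), then substrate plus GAPDH/TPI/NAD/arsenate coupling and diaphorase/resazurin added. Fluorescence read after 20 min at RT, 525/598 nm.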
# * marks the source's active call; other numbers are inactive results; ? = inconclusive; · = no result given; [ ] = another dose, or the depositor's remark. Unless noted, calls come from the whole dose curve; as a rule, active = well fitted curve in the direction sought with a large enough effect; inconclusive = small, poorly fitted or top-dose-only effect, or another doubt; inactive = no such curve, though single readings can be large; an effect the other way counts as inactive or inconclusive.
SMILES,Cycloheximide cs,LmPK inh,Shiga toxin inh,Tb PYK inh,Sm TGR inh,Giardia FBPA inh
O=C(Nc1cccc(-c2nn[nH]n2)c1)c1ccc(Br)s1,23*,-9%,-24,-9%,-27%,·
O=C(c1cccs1)N1CCn2c1nc1ccccc12,41*,?,56*,-15%,4%,8%
CCCCC(=O)Nc1nnc(-c2ccc(OC)cc2)s1,23,7%,35*,1%,0%,2%
O=C1c2cccnc2C(Nc2cccc(F)c2)N1Cc1ccco1 (stereo not given),-2,3%,-4,2%,35µM*,0%
COc1cccc(N2CCN(S(=O)(=O)c3ccc4[nH]c5c(c4c3)CCCC5)CC2)c1,·,·,·,4%,11%,·
N#CC1=C(N)Oc2c(ccc3cccnc23)C1c1cccnc1 (stereo not given),-1,4%,3,59%,20µM*,1%
Cc1cccc2sc(NC(=O)CN(C)S(=O)(=O)c3cccs3)nc12,15,1%,45*,-1%,-11%,-9%
NC(N)=Nc1nc(C2COc3ccccc3O2)cs1 (stereo not given),37*,-3%,75*,-1%,-13%,4%
COc1ccc(NC(=O)Nc2ncccc2C)cc1,20*,-1%,63*,-9%,4%,0%
CCc1nc2c(OCc3ccccc3C(=O)OC)cccn2c1N(C)C(=O)CC(C)C,·,·,·,0%,·,·
COc1ccc(NC(=O)c2ccc3ccccc3c2)cc1,37*,6%,·,-5%,1%,7%
CN(Cc1nc(-c2ccc(Cl)cc2)no1)C(=O)c1ccco1,12*,-6%,44,0%,6%,·
COc1ccc(NC(=O)COC(=O)c2c(C)noc2C)cc1Cl,·,·,·,-6%,·,·
CCN(c1ccccc1)S(=O)(=O)c1ccc(NC(=O)c2cc(=O)c3cc(C)cc(C)c3o2)cc1,·,·,·,-6%,26%,·
O=C(COc1ccc(Cl)cc1)N1CCCCC1,34*,1%,52*,6%,4%,-2%
Brc1ccc(-c2csc(N3CCCCCC3)n2)cc1,8.6*,-8%,4,-9%,52%,-14%
C=C1SC(=Nc2ccccc2Cl)N(C(=O)c2sc3ccccc3c2Cl)C1(C)C,50*,13%,99*,7%,12%,3%
COc1ccc(N2C(=O)C(Cl)=C(Nc3ccc(OC)cc3OC)C2=O)cc1,44*,2%,31,3%,28µM*,-3%
Cc1ccccc1CCNC(=O)c1ccc2c(c1)c(C)c(C)n2C,·,·,·,-5%[15.4 µM],2%,·
Cc1ccc(-n2c(C)nn(CC3CC3)c2=O)cc1,1,-2%,-8,-11%,6%,1%
Nn1c(SCC(=O)Nc2ccc3c(c2)OCCO3)nnc1-c1ccccn1,-4,-2%,-7,-2%,7%,6%
CC(C)/C=C1\CC/C(=C\c2cccnc2)C1=O,78*,1%,124*,-4%,25µM*,-11%
COc1ccc(OC)c(S(=O)(=O)N2Cc3ccccc3CC2C(=O)Nc2nccs2)c1 (stereo not given),64*,2%,107*,3%,-8%,-7%
CSc1nnc(-c2ccc(Cl)cc2Cl)o1,52*,-4%,91,-5%,11%,·
O=C(N/N=C/c1ccc2c(c1)OCO2)c1ccc2c(c1)OCCO2,55*,-10%,64*,5%,-13%,-6%
SMILES,Cycloheximide cs,LmPK inh,Shiga toxin inh,Tb PYK inh,Sm TGR inh,Giardia FBPA inh
COc1cccc(OC)c1C(=O)NCCc1ccccc1,·,·,·,-3%,·,·
Cc1cc(Br)ccc1NC(=O)CCSc1ccccc1,16*,-5%,48*,6%,2%,1%
Cc1cccc(C(=O)OCC(=O)c2ccc3c(c2)OCCO3)c1O,·,·,·,5%,·,·
CCCN1C(=O)C(Cc2nc3ccccc3c(=O)n2-c2ccc(OC)cc2)c2cc(C)ccc21 (stereo not given),·,·,·,-1%,-1%,·
Cn1cccc1C(=O)OCC(=O)NC(=O)NC1CCCCC1,41*,3%,63,-9%,-11%,4%
Cc1ccc(Cn2c(C)c3cnn(CC(=O)O)c(=O)c3c2C)cc1,·,·,·,2%,-13%,·
CCOc1ccc(NC(=O)c2nn(C)c(C(=O)Nc3ccc(OCC)cc3)c2[N+](=O)[O-])cc1,-1,9%,·,-2%,-11%,7%
O=C(N/N=C/C1CC=CCC1)c1ccc(Cl)cc1O (stereo not given),28*,-2%,51,-4%,-1%,0%
CN1C(=O)C2(OCC(CO)([N+](=O)[O-])CO2)c2ccccc21 (stereo not given),14*,-7%,51*,0%,-27%,12%
O=C(COC(=O)c1cccc(O)c1)Nc1ccc(N2CCOCC2)cc1,·,·,·,-3%,-12%,·
Clc1ccc2oc(-c3ccccc3)nc2c1,46*,-19%,107*,1%,1%,-8%
COc1ccc(-c2coc3cc(OC4OC(CO)C(O)C(O)C4O)ccc3c2=O)cc1 (stereo not given),37*,0%,47*,2%,-3%,4%
Cc1cccc(NC(=O)c2ccc(NCC3CCCO3)c([N+](=O)[O-])c2)c1 (stereo not given),19*,6%,2,-6%,0%,1%
CCCOc1ccc(OCCSc2nnc(N)s2)cc1,26*,-3%,95*,-5%,1%,0%
COc1cccc(N2C(=O)CC(=O)NC2=O)c1,-7,-2%,-11,-3%,0%,-8%
CCSC[C@H](NC(=O)[C@H](C)NC(=O)[C@@H](N)Cc1ccc(O)cc1)C(=O)N[C@@H](CC(=O)O)C(=O)N[C@H](C(=O)N[C@@H](C)C(=O)N[C@H](C(=O)N[C@@H](CSCC)C(=O)N[C@H](C(=O)N[C@H](C(=O)N[C@@H](Cc1cnc[nH]1)C(=O)N[C@@H](CCCNC(=N)N)C(=O)N[C@@H](CC(C)C)C(=O)N[C@@H](C)C(=O)NCC(=O)N[C@@H](CC(C)C)C(=O)N[C@@H](CC(C)C)C(=O)N[C@@H](CO)C(=O)N[C@@H](CCCNC(=N)N)C(=O)N[C@@H](CO)C(=O)NCC(=O)NCC(=O)N[C@H](C(=O)N[C@H](C(=O)N[C@@H](CCCCN)C(=O)N[C@@H](CC(N)=O)C(=O)N[C@@H](CC(N)=O)C(=O)N[C@@H](Cc1ccccc1)C(=O)N[C@H](C(=O)N1CCC[C@H]1C(=O)N[C@H](C(=O)N[C@@H](CC(N)=O)C(=O)N[C@H](C(=O)NCC(=O)N[C@@H](CO)C(=O)N[C@@H](CCCCN)C(=O)N[C@@H](C)C(=O)N[C@@H](Cc1ccccc1)C(N)=O)C(C)C)[C@@H](C)O)C(C)C)C(C)C)C(C)C)[C@@H](C)O)C(C)C)[C@@H](C)O)[C@@H](C)O,-4,·,10,·,·,-1%
COc1ccc(CNC(=O)[C@H](Cc2ccccc2)NC(=O)C2CCNCC2)cc1,-2,0%,-1,-5%,32µM*,-2%
CCOC(=O)c1ccc(N2C(=O)CC(NC3CCN(C(=O)c4ccc(F)cc4)CC3)C2=O)cc1 (stereo not given),-2,-1%,-1,1%,50µM*,-4%
CCC(=O)N1CCC1(C)C(=O)Nc1cc(OC)ccc1OC (stereo not given),·,·,·,0%,·,·
O=C(CCSc1nc(-c2ccco2)cc(C(F)(F)F)n1)N1CCN(c2ccccn2)CC1,-2,-2%,4,-13%,?,-4%
COc1ccccc1N/C=C1/Sc2cc(Cl)ccc2NC1=O,-2,3%,-7,·,6%,1%
c1ccc(-c2cc(-c3nc(-c4ccccn4)no3)c3ccccc3n2)cc1,·,·,·,-13%,·,·
CC(/C=C/c1ccc2c(c1)OCO2)=N/NC(=O)c1cccnc1,23*,-4%,62*,1%,-15%,-2%
